# Test results reported in PubChem BioAssay AID488862 (Broad Institute, 2010).
# Among all 340,000 compounds or so, about 1,200 (0.35%) were called active. The entries come from a sample that favours actives as a whole. Unmarked numbers belong to inactive results. No stated cut-off is given here; in the data, active means inhibition above about 52%; inactive means the rest.
# Experiment: suppresses PrP 5' UTR mRNA reporter expression (AID 488862); further: 0 = median of the neutral control wells
# Conditions: cell-based PrP 5' UTR mRNA reporter, plate reader; stronger effect = higher value; concentration not given here
row,Compound,inhibition
1,Cc1nc(C(=O)NCc2ccccc2)sc1C1(C)CC(c2cccnc2)=NO1 (stereo unspecified),-16.5%
2,CCN1CCN(c2nc(Nc3cc(OC)ccc3OC)nc(Nc3cc(OC)ccc3OC)n2)CC1,-23.7%
3,COc1cc(NS(=O)(=O)c2ccc(NC(=S)NC(=O)c3ccccc3)cc2)nc(OC)n1,1.17%
4,CN(C)CCN(C(=O)C1CCCCC1)c1nc2cc3c(cc2s1)OCO3,-8.29%
5,C[N+](C)(C)CCOP(=O)([O-])OC[C@H](O)CO,-9.94%
6,O=C(NCc1ccccc1CN1CCCC1)c1cccc(S(=O)(=O)Nc2ccc(F)cc2)c1,-16.1%
7,CC(=O)Nc1ccc(C(=O)OCC(=O)Nc2ccc([N+](=O)[O-])cc2C(F)(F)F)cc1,-18.6%
8,Cc1nc(N=C(N)N)nc2c(C)cccc12,-22.8%
9,c1c2c(cc3sc(N4CCCCC4)nc13)OCCO2,76.1% (active)
10,CC(=O)Nc1ccc(NC(=O)CSc2nnc(COc3ccccc3C)n2CC2CCCO2)cc1 (stereo unspecified),-3.51%
11,Cc1ccc(S(=O)(=O)Nc2nc3ccccc3s2)cc1[N+](=O)[O-],57.4% (active)
12,Cc1noc(C)c1COC(=O)Cn1c(C)nc2ccccc21,-15.5%
13,COc1cc(SC)ccc1C(=O)Nc1nc(C)cs1,87% (active)
14,Cn1c(SCC(=O)NC2CCCCC2)nnc1-c1cc2ccccc2o1,-18.5%
15,Cc1cc(C)c(SCCc2ccncc2)c(C)c1,-26.1%
16,CCOC(=O)N1CCN(C(=O)COCc2cc(-c3ccc4c(c3)OCO4)on2)CC1,-11.7%
17,COCC(C)n1c(C)cc(C(=O)CSc2cc(C)c3ccccc3n2)c1C (stereo unspecified),-11.2%
18,Cc1c(CN2CCCC(C(=O)c3cccc(Cl)c3)C2)c(=O)n(-c2ccccc2)n1C (stereo unspecified),-12.1%
19,CN=C1SC(C(=O)O)CC(=O)N1C (stereo unspecified),-12.6%
20,CCn1c(SCC(=O)NC2CC2)nnc1-c1ccccc1OC,3.39%
21,CCOC(=O)N1CCC(N2Cc3cccc(C(=O)Nc4c(C)cccc4CC)c3C2=O)CC1,-4.9%
22,O=C(COC(=O)c1ncc(Cl)c(Cl)c1Cl)NCc1cccs1,-15.5%
23,O=C1[C@@H](c2ccccc2)[C@@H](c2ccccc2)N1c1cccnc1,59.7% (active)
24,CCOC(=O)c1c(C)n(C)c2ccc(OC)c(NC(=O)CN3CCC4(CC3)OCCO4)c12,-19%

row,Compound,inhibition
1,CS(=O)(=O)N1CCN(C(=O)c2cc3ccccc3oc2=O)CC1,-9.85%
2,Cc1ccc(C(c2sc3nc(C)nn3c2O)N2CCN(c3ccccc3)CC2)cc1 (stereo unspecified),-16.6%
3,Cc1ccc2nc(-c3ccc(Br)cc3)cn2c1,71% (active)
4,COc1cc(C=NNC(=O)c2cccnc2)ccc1OC(=O)c1ccccc1F,-15.7%
5,CN(C)C(=S)N=c1ssc(=S)n1Cc1ccco1,13.6%
6,O=C(Nc1ccc2c(c1)OCCO2)C1CCCC1,56.5% (active)
7,C/C(=N/NC(=O)CN1CCN(S(=O)(=O)c2ccc(Br)cc2)CC1)c1ccncc1,-9.51%
8,O=C(NC(=S)Nc1ccc(Cl)cc1Cl)C1CC1,-42.6%
9,O=c1c2ccccc2cnn1Cc1n[nH]c(=S)n1-c1ccccc1F,-33.3%
10,COc1ccc(C2=Nn3c(nnc3-c3ccccc3OC)SC2)cc1OC1CCCC1,63.8% (active)
11,CCC(C)(O)C(=O)OC1C(=O)OC2CC3C(C)=CC(=O)C(O)C3(C)C3C4(O)OCC23C1C(C)C4O (stereo unspecified),78.9% (active)
12,Cc1ccc(C)c(NC(=O)COC(=O)c2nn(C)c(=O)c3ccccc23)c1,-7.85%
13,O=C(c1cc2ccccc2o1)N1CCN(Cc2ccccc2)CC1,-15%
14,COc1ccc(OC)c(-c2csc(-c3cccs3)n2)c1,4.49%
15,Cc1nonc1C(=O)N/N=C/c1ccc(O)cc1,-28.8%
16,Nc1ccc([N+](=O)[O-])cc1,3.7%
17,Cc1ccc(C(=O)N/C(=C\c2ccc(F)cc2)C(=O)NCCN2CCOCC2)cc1,-18.5%
18,O=C(CCn1c(=O)oc2ccccc21)Nc1ccon1,-14.3%
19,O=C(OCC(=O)N1CCN(C(=O)c2ccco2)CC1)c1c(Cl)cccc1Cl,-17%
20,COc1cc(OC)cc(C(=O)N[C@H](C(=O)Nc2nc3ccccc3[nH]2)C(C)C)c1,67.8% (active)
21,O=C1/C(=C\c2ccc([N+](=O)[O-])cc2)CS(=O)(=O)C/C1=C/c1ccc([N+](=O)[O-])cc1,71.1% (active)
22,Cc1ccc(C(=O)Nc2nc3ccc(Cl)cc3s2)o1,-73.3%
23,CC(C)C(NC(=O)OCc1ccccc1)C(=O)OCC(=O)N1C(C)CCCC1C (stereo unspecified),-20.8%
24,Cn1c(Cc2cccs2)nnc1SCC(=O)Nc1ccccc1,-26.4%

row,Compound,inhibition
1,O=C(NCCCN1CCOCC1)c1ccccc1NS(=O)(=O)c1ccc(Br)cc1,-22.1%
2,COC(=O)c1ccccc1NC(=O)CN(Cc1ccccc1)S(C)(=O)=O,-21.1%
3,COc1cccc(NC(=O)N2CCCC2C(=O)NC2CCCCC2)c1 (stereo unspecified),-31.7%
4,CCCc1ccc(OCC(O)CN2CCN(CCO)CC2)cc1 (stereo unspecified),-4.25%
5,O=C(Nc1ccc2c(c1)OCCO2)c1ccoc1,-45.1%
6,CNC(=S)N1CCN(c2ccccn2)CC1,2.28%
7,NS(=O)(=O)c1ccc(CNC(=O)c2ccc(Cl)cc2[N+](=O)[O-])cc1,-4.62%
8,C[C@]12CCC3C(CC[C@H]4[C@H](O)[C@H](O)CC[C@]34C)C1CCC2=O (stereo partly specified),-23.5%
9,COc1ccccc1Nc1nnc(SC(C)C(=O)NC2CC2)s1 (stereo unspecified),2.27%
10,O=c1oc2ccccc2cc1-c1cn(-c2ccccc2)c(=S)[nH]1,65.9% (active)
11,NC(N)=Nc1nc(-c2ccccc2)c2cc(Cl)ccc2n1,-17.4%
12,Cc1ccc(-c2cccc([C@H]3[C@@H]4C=CC[C@@H](C)[C@@H]4C(=O)N3Cc3ccccc3)c2)cc1,61.8% (active)
13,Cc1cc(NC(=O)/C=C/C(=O)N(c2ccccc2C)C(C(=O)NC2CCCC2)c2ccc(F)cc2)no1 (stereo unspecified),-18%
14,CCOc1cc(NC(=O)CCl)c(OCC)cc1NC(C)=O,-34.2%
15,O=C(C(=O)N1CCc2ccccc2C1)c1c[nH]c2ccccc12,-13.2%
16,Cc1cccc([C@@H]2[C@@H]3C(=O)N(Cc4ccccc4)C(=O)[C@@H]3[C@]3(C)C(=O)N(c4ccc(Br)cc4)C(=O)N23)c1,-3.38%
17,CC1CCCCN1CCCNc1ccc(C(CC(N)=O)NC(=O)c2ccccc2)cc1[N+](=O)[O-] (stereo unspecified),-27.6%
18,CC(C)(C)c1nc2ccccc2c(=O)n1N1C(=O)c2ccccc2C1=O,-7.16%
19,CC(=O)c1ccc(Oc2cc(C)nc(-n3nc(C)cc3C)n2)cc1,63.6% (active)
20,CCCOC(=O)c1[nH]c2c(c1C)C(=O)CC(c1cccs1)C2 (stereo unspecified),60.4% (active)
21,COc1ccc2oc(C(=O)OCC(=O)N(CC(C)C)c3c(N)n(Cc4ccccc4)c(=O)[nH]c3=O)c(C)c2c1,4.93%
22,CCOc1ccc(Br)cc1S(=O)(=O)Nc1ccc(S(=O)(=O)Nc2cc(C)on2)cc1,-17.7%
23,COc1ccc(CCC(=O)Nc2ccc(Cl)c(S(=O)(=O)N3CCOCC3)c2)cc1OC,-6.15%
24,Cn1c(CC(=O)NNC(=O)c2ccccc2F)nc2ccccc21,-14.3%

row,Compound,inhibition
1,Cc1ccsc1C(=O)OCC(=O)c1cc(C)n(CC2CCCO2)c1C (stereo unspecified),78.7% (active)
2,COc1ccc(Nc2ncnc3ccc(Br)cc23)c(OC)c1,72.3% (active)
3,CCCCNCCS(=O)(=O)NCc1ccccc1,-9.61%
4,CCCCN(C(=O)CCNC(=O)NC12CC3CC(CC(C3)C1)C2)c1c(N)n(CCCC)c(=O)[nH]c1=O,9.19%
5,CC(=O)OC1C2(CC3N4C(=O)C5(CO)SSC4(CC31O)C(=O)N5C)OC(C)C(C)(C)C2=O (stereo unspecified),96.4% (active)
6,Cc1cc(NC(=O)Nc2ccc(Cl)cc2)n(-c2ccccc2)n1,-39.6%
7,COc1cc2c(cc1OC)CN(C(=O)c1cc(=O)c3ccccc3o1)CC2,-36.4%
8,CCC(C)Cn1c(O)cc2nn(-c3nc4ccccc4s3)c(=O)c-2c1C (stereo unspecified),92.2% (active)
9,O=C(Nc1ccc(N2CCN(C(=O)C3CC3)CC2)cc1)c1cccs1,-16.9%
10,COc1ccc(C(C)=O)cc1CSc1nc2nc(C)cc(C)n2n1,3.27%
11,O=C(CCc1ccccc1)NCCc1cccs1,-25.9%
12,Cc1ccc(-c2cn3cc(C)ccc3n2)cc1,85.2% (active)
13,CC(C)(C)C1CCC(C(=O)Nc2cccnc2)CC1 (stereo unspecified),-7.89%
14,CC(C)CC(CC(C)C)=NNC(=O)c1ccc(CSc2nncn2C)cc1,-20.2%
15,COc1ccccc1CNS(=O)(=O)c1ccc(C)cc1,-15.1%
16,CCCOc1ccccc1C1CC(=O)Nc2cc3c(cc21)OCO3 (stereo unspecified),-21.5%
17,Oc1ccccc1N1CCN(C(=S)NCc2ccccc2)CC1,-14.6%
18,CCOc1cc(NS(=O)(=O)c2ccc(OC)cc2)c(OCC)cc1NC(C)=O,64.1% (active)
19,CC(=O)c1sc(NC(=O)CCN2C(=O)C3CC=CCC3C2=O)nc1-c1ccccc1 (stereo unspecified),-19.1%
20,CCCCSCCCNC(=O)C1CCC(CNS(=O)(=O)c2ccc(NC(C)=O)cc2)CC1 (stereo unspecified),-21.5%
21,O=C(Nc1ccc(Br)cn1)C1CCN(S(=O)(=O)c2cccs2)CC1,-7.76%
22,NC(=O)CC(NC(=O)Cc1ccc(Br)cc1)c1ccc(NC2CC3CCC2C3)c([N+](=O)[O-])c1 (stereo unspecified),-22.9%
23,COc1ccc(C(=O)N[C@H](C(=O)NCc2ccccc2)C(C)C)cc1,-2.13%
24,COc1ccc(OCC(=O)N2CCN(C(=O)c3cccs3)CC2)cc1,-6.1%
